Measured values taken from PubChem BioAssay (Tox21).
Records with an inconclusive call do not appear. Unmarked numbers belong to inactive results. Activity calls are given as the source filed them. Calls follow the shape of the full dose curve.

What follows are molecules tested against Acetylcholinesterase (Homo sapiens) (UniProt P22303) (assay: Acetylcholinesterase (AChE) small molecule antagonists: fluorescence cell-based qHTS assay (AID 1347398; also: nearly all actives have a fitted effect of over 50% in size)). Details: SH-SY5Y cells; Potency: AChE activity; outcome: AChE activity; series mostly up to 115 µM; activity change, negative = inhibition: at the top concentration.
Acetylcholinesterase (Homo sapiens), sequence (P22303 whole entry, looked up): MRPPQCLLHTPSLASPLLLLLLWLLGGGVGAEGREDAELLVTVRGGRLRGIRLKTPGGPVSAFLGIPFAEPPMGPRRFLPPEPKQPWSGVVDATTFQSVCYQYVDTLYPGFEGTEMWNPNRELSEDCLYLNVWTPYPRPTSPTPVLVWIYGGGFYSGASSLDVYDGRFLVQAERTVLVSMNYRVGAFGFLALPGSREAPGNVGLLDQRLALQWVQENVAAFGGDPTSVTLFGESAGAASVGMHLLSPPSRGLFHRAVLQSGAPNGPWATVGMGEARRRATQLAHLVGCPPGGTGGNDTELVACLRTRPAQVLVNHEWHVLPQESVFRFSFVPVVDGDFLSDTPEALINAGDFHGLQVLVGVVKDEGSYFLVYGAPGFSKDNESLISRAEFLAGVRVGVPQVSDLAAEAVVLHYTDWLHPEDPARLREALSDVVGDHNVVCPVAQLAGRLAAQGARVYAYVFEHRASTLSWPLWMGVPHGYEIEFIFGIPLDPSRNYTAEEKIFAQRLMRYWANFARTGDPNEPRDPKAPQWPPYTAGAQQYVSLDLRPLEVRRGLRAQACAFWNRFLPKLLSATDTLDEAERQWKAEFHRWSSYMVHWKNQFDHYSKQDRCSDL
Outline: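 Cells (SH-SY5Y) attached overnight, were dosed with compound or DMSO vehicle for 30 min at 37 C, and then incubated 40 min at room temperature with acetylthiocholine and Thiolite Green; green fluorescence indexed AChE activity.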
% is scaled to controls: 0 for no effect and ±100 for the full control effect; potency is read from the fitted curve at half-maximal effect.

Compound | activity change, negative = inhibition | Potency
CCC(=O)OC/C=C(\C)CCC=C(C)C | 3.45% | –
COC(=O)CC(C)=O | 6.19% | –
CCOC(=O)CS | 36.5% | –
O=C(O)c1c(Cl)cccc1Cl | -13.7% | –
Cc1ccccc1N=Nc1ccc(N=Nc2c(O)ccc3ccccc23)c(C)c1 | 12.9% [at 53.7 µM] | –
CNC(C)=O | 0.545% | –
CNC(=O)C(c1ccccc1)c1ccccc1 | 1.52% | –
CC(=O)c1ccccc1N | -0.341% | –
CCCCCCCOC(=O)c1ccccc1C(=O)OCCCCCCC | -2.58% | –
CCCCCCCCC(=O)Cl | 4.21% | –
CCCCCCOc1ccc(N)cc1 | -4.91% | –
CN1CCN(CC(=O)N2c3ccccc3C(=O)Nc3cccnc32)CC1 | 5.87% [at 10.5 µM] | –
COCCOCCOCCOCCOC | 3.69% | –
CC(COc1ccccc1)NC(C)C(O)c1ccc(O)cc1 (stereo not given) | -4.69% [at 53.7 µM] | –
Nc1ccc(NCCO)c([N+](=O)[O-])c1 | – | 35.6 µM (active)
[K+] | 0.704% | –
O=C1CCCN1C1CCCCC1 | -6.72% | –
CC(C)(C)c1ccc(OCC2CO2)cc1 (stereo not given) | -1.81% | –
O=C1N(c2ccccc2)c2ccccc2C1(Cc1ccncc1)Cc1ccncc1 | 6.35% [at 53.7 µM] | –
COC(=O)c1cc(C(=O)OC)cc(S(=O)(=O)O)c1 | -15.9% | –

Compound | activity change, negative = inhibition | Potency
Nc1nc(Cl)nc2c1ncn2[C@@H]1O[C@H](CO)[C@@H](O)[C@@H]1F | 14.8% [at 53.7 µM] | –
O=C(O)[C@@H]1[C@H]2C[C@H]3c4[nH]c5ccccc5c4CCN3C[C@@H]2CC[C@@H]1O | -4.77% [at 53.7 µM] | –
N#CC1(N)CCCCC1 | 6.58% | –
COCCO | 30.8% | –
COc1ccc(-c2ccc3cc(C(=O)O)ccc3c2)cc1C12CC3CC(CC(C3)C1)C2 | 9.8% [at 53.7 µM] | –
CC(C)(O)c1ccc(CNC(=O)c2cccnc2Oc2ccc(F)cc2)cc1 | 2.11% | –
O=C(Nc1ccc([N+](=O)[O-])cc1)Nc1ccc([N+](=O)[O-])cc1 | -1.07% [at 53.7 µM] | –
C/C=C/C=C/C=O | 0.716% | –
C=CC(=O)OCCn1c(=O)n(CCOC(=O)C=C)c(=O)n(CCOC(=O)C=C)c1=O | -0.697% | –
CCC(=O)CC | -0.203% | –
CCCCC | -18.1% | –
Cc1oc2c(NC(=O)c3c(Cl)cccc3Cl)cccc2c1C(C)(C)O | -15.1% | –
Clc1ccc2n[nH]nc2c1 | -3.32% | –
CCCCOC(=O)CCCCCCCC(=O)OCCCC | -0.708% | –
CCCCCCCCCCCCCCCC(=O)OC/C=C(C)/C=C/C=C(C)/C=C/C1=C(C)CCCC1(C)C | -13.6% | –
CCCCCOc1ccccc1/C(=C\SC)n1ccnc1 | -12.8% [at 53.7 µM] | –
Nc1ccc2ccccc2c1S(=O)(=O)O | 2.28% | –
Nc1c(Br)cc([N+](=O)[O-])cc1Br | 3.34% | –
Cc1ccc(C(C)NC(=O)[C@@H](NC(=O)OC(C)C)C(C)C)cc1 (stereo not given in full) | -0.966% | –
C=CC(C)(O)CCCC(C)CCCC(C)CCCC(C)C (stereo not given) | -4.2% | –
